High-throughput results from PubChem.
HepG2 tox – qHTS for Inhibitors of TGF-b: Cytotox Counterscreen; HepG2 CAGA-GFP viability, ATP luminescence, 18 h; Potency, µM (series often up to 46.1 µM), for the others: at the top dose activity change, negative = cytotoxicity, actives largely listed as cytotoxic; actives 0.76% (n = 410,000); AID 588856, 2011
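HepG2 CAGA-GFP cells (1000/well, DMEM with 1% FBS) received compound, then TGF-beta at 500 pg/mL final, and were incubated 18 hours at 37 degrees C. Viability was read by CellTiter-Glo luminescence. Media-only wells were set as complete cell-killing and DMSO as no toxicity.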
KB-V1 MDR tox – qHTS assay for MDR1-selective chemotherapeutics: Primary screen using the drug-selected MDR subline cells KB-V1; KB-V1 MDR cells viability, CellTiter-Glo, 72 h; Potency, µM (highest dose often 46.1 µM), hits mostly cytotoxic; AID 1347076, 2019; actives 3.4% (n = 400,000); note: % is set by controls: 0 for no effect and ±100 for the full control effect; nearly all actives have a fitted effect of over 60% in size
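Potencies derive from concentration-effect curves fitted to normalized luminescence (CellTiter-Glo) of KB-V1 cells treated for 72 h at 37 degrees C in phenol-red-free DMEM containing 10% FBS.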
KB-3-1 cytotox – qHTS assay for MDR1-selective chemotherapeutics: Primary screen using the parental adenocarcinoma cell KB-3-1; Potency, µM (titrated, usually from 46.1 µM), most hits filed as cytotoxic; actives 1.4% (n = 400,000); AID 1347075, 2019; KB-3-1 viability, CellTiter-Glo ATP luminescence, 72 h; note: % is set by controls: 0 for no effect and ±100 for the full control effect; nearly all actives have a fitted effect of over 60% in size
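Cytotoxicity measured as CellTiter-Glo luminescence after 72 h at 37 C. Compound titrations were pinned onto drug-naive KB-3-1 parental adenocarcinoma cells grown in DMEM with 10% FBS, and normalized data fitted to concentration-response curves.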
ATXN2 expr inh – Primary qHTS for Inhibitors of ATXN expression; HEK-293 ATXN2-luciferase reporter, luminescence, 24 h; Potency, µM (doses to about 57 µM), without a hit: at the top dose activity change, negative = inhibition, usual class: inhibitors; actives 0.72% (n = 360,000); AID 1745845, 2022; note: % is set by controls: 0 for no effect and ±100 for the full control effect; nearly all actives have a fitted effect of over 55% in size
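qHTS (up to 57 uM final) was run with 24 h compound exposure of reporter cells at 37 °C. Each well was multiplexed: SteadyGlo luminescence measured ATXN2-luciferase expression after a fluorogenic Gly-Phe-AFC viability readout (25 uM final).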
S2 tox – Viability Counterscreen for Primary qHTS for Inhibitors of ATXN expression | actives 0.49% (n = 400,000) | AID 651635, 2014 | Potency, µM (series often up to 56.7 µM), hits mostly cytotoxic | S2 cells (HEK-293 line with an ATXN2-luciferase reporter) viability, CellTiter-Fluor protease fluorescence, 24 h; note: nearly all actives have a fitted effect of over 40% in size
TGFb inhibitor – qHTS for Inhibitors of TGF-b; HepG2 CAGA-GFP TGF-b/SMAD3 reporter, GFP fluorescence, 18 h; TGF-beta stimulated, 500 pg/mL final; Potency, µM (highest dose often 46.1 µM), for inactives: top-dose activity, negative = inhibition, usual class: inhibitors; actives 1.2% (n = 410,000); note: % is set by controls: 0 for no effect and ±100 for the full control effect; nearly all actives have a fitted effect of over 65% in size
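First, reporter cells (HEPG2 CAGA-GFP) rested 2 h at 37 degrees C. Next, compounds were pinned in and TGF-beta added to 500 pg/mL final. After 18 h, GFP was imaged per cell and summed per well.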
Starred values were filed as active, the others as inactive; i = inactive; ? = inconclusive; . = no result given. Only some compounds are listed: those with a hit (about 5.9% of all), similar ones and a draw of the others. Calls come from the whole dose curve; as a rule, active = well fitted curve in the direction sought with a large enough effect; inconclusive = small, poorly fitted or top-dose-only effect, or another doubt; inactive = no such curve, though single readings can be large; an effect the other way counts as inactive or inconclusive. Potency is the fitted concentration of half-maximal effect.

SMILES	HepG2 tox	KB-V1 MDR tox	KB-3-1 cytotox	ATXN2 expr inh	S2 tox	TGFb inhibitor
COc1cc(Cl)c(C)cc1NC(=O)c1cc(S(=O)(=O)N2CCCC2)ccc1F	-2.2%	i	i	6.9%	i	-0.1%
CCc1ccccc1NC(=O)c1ccc([N+](=O)[O-])s1	11.2µM*	?	?	?	i	11.2µM*
COC(=O)c1cccc(-c2cc(Cl)c3c(c2)CC(CNC(=O)c2cccnc2)O3)c1 (stereo not given)	.	.	.	.	i	.
CN1C(=O)/C(=C2\SC(N3CCCCCC3)=NC2=O)c2ccccc21	-11.8%	2.06µM*	?	48.2%	i	-2.5%
O=P(COc1ccccc1)(c1ccccc1)c1ccccc1	3.9%	14.6µM*	i	5.6%	i	-15.0%
COc1ccc(S(=O)(=O)Nc2cccc(N(C)S(C)(=O)=O)c2)cc1C	3.9%	14.6µM*	?	-10.6%	i	-2.9%
CN1C2CCC1/C(=C/c1cccn1C)C(=O)/C2=C\c1cccn1C	-15.7%	i	i	-31.0%	.	95.9%
C=CCn1c(SCC(=O)N(C(C)CC)C2CCS(=O)(=O)C2)nc2ccccc2c1=O (stereo not given)	7.08µM*	i	i	13.3%	i	-2.3%
CCCCCCNC(=O)Nc1nnc(-c2ccncc2)s1	.	i	?	.	.	.
CC(=O)c1c(C)[nH]c(C(=O)OCC(=O)Nc2ccc(Cl)c(S(=O)(=O)N(C)C)c2)c1C	1.3%	?	?	.	12.6µM*	?
COc1ccccc1NC(=O)COC(=O)c1ccc([N+](=O)[O-])s1	-12.7%	i	i	.	i	?
COC(=O)c1cn([C@H]2C[C@@H](C(=O)N3CCCCCC3)N(Cc3ccsc3)C2)nn1	.	.	.	.	i	.
CCCCNC(=O)c1cc2c(=O)n(CC)c3ccccc3c2s1	-14.4%	i	i	-12.5%	i	13.0%
Cc1cc(=O)oc2c(CN3CCCCC3)c(O)ccc12	-4.3%	i	i	-27.1%	?	-1.3%
O=C(CS(=O)c1ccc(C(F)(F)F)cc1[N+](=O)[O-])Oc1ccccc1 (stereo not given)	3.55µM*	?	?	?	?	?
CCc1cccc(NCc2ccccc2-c2nnc(-c3ccccc3Cl)o2)c1	5.7%	i	i	50.7%	i	-34.0%
CCOC(=O)c1c(C)[nH]c(C(=O)CSc2nnc(-c3cccs3)n2Cc2ccccc2)c1C	-45.1%	2.31µM*	i	?	?	-14.2%
COCCn1c(SCC(=O)c2[nH]c(C)c(C(C)=O)c2C)nc2ccccc21	-1.6%	16.4µM*	i	5.3%	i	-9.5%
COc1ccc(-c2nn3c(-c4ccccc4C)nnc3c3ccccc23)cc1	-105.3%	.	.	.	.	?
COC(=O)c1ccc(NC(=O)C(=O)N2CCN(C(=S)Nc3cccc(OC)c3)CC2)cc1	9.3%	18.4µM*	i	3.3%	i	-0.6%
CC(=O)N(C)C1=C(N2CCOCC2)C(=O)c2ccccc2C1=O	0.562µM*	11.6µM*	1.16µM*	1.41µM*	3.55µM*	1.58µM*
CCC(CC)C(=O)Nc1ccc2nc(SCC(=O)N3c4ccccc4CC3C)sc2c1 (stereo not given)	2.5%	i	?	49.1%	?	21.2%
COc1ccc2nc(NC(=O)C3CCN(S(=O)(=O)c4cccc5nsnc45)CC3)sc2c1	-32.8%	1.64µM*	?	?	i	-3.8%
COc1ccc(CNn2c(-c3cccs3)nc3ccccc3c2=O)cc1OC	-28.3%	23.1µM*	i	-17.0%	i	0.8%
O=C(Nc1csc([N+](=O)[O-])c1)Nc1c(Cl)cccc1Cl	-18.9%	i	i	.	i	-17.6%
